Data as given in PubChem BioAssay (NCATS).
Records with an inconclusive call do not appear. The list shows a part of the results. Active and inactive are the calls of the source. Unless noted, calls come from the whole dose curve; as a rule, active = well fitted curve in the direction sought with a large enough effect; inconclusive = small, poorly fitted or top-dose-only effect, or another doubt; inactive = no such curve, though single readings can be large; an effect the other way counts as inactive or inconclusive.

Key:
[1] = Cytometric Cell-Based qHTS for Inhibitors of the mTORC1 Signaling Pathway in MEF (Tsc2-/-, p53-/-) Cells (AID 2660)
How it was run: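 Immunofluorescence qHTS of rpS6 Ser235/236 phosphorylation: MEFs (Tsc2-/-, p53-/-) treated 24 h, 37 C, in DMEM + 10% FBS. Alexa-488 signal normalized to PI count, referenced to rapamycin (7.5 nM) and DMSO; PI cell number recorded for viability.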

[2] = High Content Imaging Cell-Based qHTS for Inhibitors of the mTORC1 Signaling Pathway in MEF (Tsc2-/-, p53-/-) Cells (AID 2666)
How it was run: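 MEF Tsc2-/- p53-/- (empty vector), DMEM/10% FBS; cpd 24 h 37 °C; PFA fix, Alexa-488 p-rpS6 S235/236 Ab, Hoechst; imaged; rapamycin-defined inhibition; % positive cells/well.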

[3] = High Content Imaging Cell-Based qHTS for Inhibitors of the mTORC1 Signaling Pathway in MEF Cells (AID 2667)
How it was run: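 Read-out is the share of phospho-rpS6-positive cells per well, from Hoechst-normalized Alexa-488 Ser235/236 staining imaged on IN Cell. Cells: WT Tsc2-expressing Tsc2-/-, p53-/- MEFs exposed to compound for 24 hrs.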

[4] = Cytometry Cell-Based qHTS for Inhibitors of the mTORC1 Signaling Pathway in MEF cells (AID 2668)
How it was run: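 Pathway inhibition in WT Tsc2-rescued Tsc2-/-, p53-/- MEFs is measured as the Alexa-488 phospho-rpS6 to propidium iodide intensity ratio after 24 hrs of compound at 37 degree Celsius. PI-stained cell number gives viability.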

[5] = Validation screen for inhibitors of Lassa infection (AID 463096; calls by dose curve)
[6] = Validation screen for small molecules that induce DNA re-replication in MCF 10A normal breast cells (AID 463097)
How it was run: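 DNA re-replication was detected as a rise in nuclei with elevated Hoechst fluorescence after a 48 hr compound exposure of MCF 10A cells at 37 C.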

[7] = biological target: DNA polymerase III PolC-type (Bacillus subtilis (strain 168)) (UniProt P13267); test: qHTS Validation Assay for the Inhibitors of DNA Replication in Gram-Positive Bacteria (AID 485295)
Sequence of DNA polymerase III PolC-type (Bacillus subtilis (strain 168)) (P13267 whole entry, looked up): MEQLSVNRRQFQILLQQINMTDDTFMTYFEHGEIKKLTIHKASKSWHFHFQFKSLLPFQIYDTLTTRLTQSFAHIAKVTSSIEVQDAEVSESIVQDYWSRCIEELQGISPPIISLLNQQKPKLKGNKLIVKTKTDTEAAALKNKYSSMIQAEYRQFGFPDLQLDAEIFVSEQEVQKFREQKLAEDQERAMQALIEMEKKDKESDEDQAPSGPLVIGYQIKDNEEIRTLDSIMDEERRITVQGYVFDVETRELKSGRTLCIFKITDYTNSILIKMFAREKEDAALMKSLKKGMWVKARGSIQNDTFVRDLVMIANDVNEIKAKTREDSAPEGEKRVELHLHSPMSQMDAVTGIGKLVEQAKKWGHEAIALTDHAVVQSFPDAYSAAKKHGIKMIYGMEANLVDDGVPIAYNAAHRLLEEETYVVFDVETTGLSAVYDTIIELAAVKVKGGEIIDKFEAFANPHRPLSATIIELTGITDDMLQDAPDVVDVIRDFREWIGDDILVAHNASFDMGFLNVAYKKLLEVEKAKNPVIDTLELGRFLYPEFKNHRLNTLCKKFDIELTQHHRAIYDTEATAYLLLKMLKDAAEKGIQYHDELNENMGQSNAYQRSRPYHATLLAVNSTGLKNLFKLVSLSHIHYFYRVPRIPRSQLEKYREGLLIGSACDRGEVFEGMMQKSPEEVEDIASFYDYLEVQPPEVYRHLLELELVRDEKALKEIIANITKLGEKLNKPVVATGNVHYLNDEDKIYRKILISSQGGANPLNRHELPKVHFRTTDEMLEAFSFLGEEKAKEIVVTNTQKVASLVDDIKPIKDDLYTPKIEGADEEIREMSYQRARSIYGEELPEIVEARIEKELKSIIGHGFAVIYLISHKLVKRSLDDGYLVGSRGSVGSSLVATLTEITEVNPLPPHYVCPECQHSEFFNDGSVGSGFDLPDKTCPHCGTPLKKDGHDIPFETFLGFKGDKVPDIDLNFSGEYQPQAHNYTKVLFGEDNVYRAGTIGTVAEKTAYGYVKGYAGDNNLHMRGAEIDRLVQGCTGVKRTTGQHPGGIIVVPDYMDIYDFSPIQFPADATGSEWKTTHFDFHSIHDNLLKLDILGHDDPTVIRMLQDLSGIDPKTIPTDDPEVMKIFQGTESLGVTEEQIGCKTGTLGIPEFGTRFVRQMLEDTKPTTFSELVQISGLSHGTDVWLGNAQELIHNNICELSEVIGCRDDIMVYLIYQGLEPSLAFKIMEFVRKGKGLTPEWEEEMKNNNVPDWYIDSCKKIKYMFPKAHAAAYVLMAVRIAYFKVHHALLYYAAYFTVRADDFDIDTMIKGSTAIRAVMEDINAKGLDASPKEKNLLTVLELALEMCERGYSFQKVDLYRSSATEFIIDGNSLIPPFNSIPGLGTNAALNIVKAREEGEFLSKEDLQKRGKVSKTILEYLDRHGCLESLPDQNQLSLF
How it was run: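 Primed replication of single-stranded M13Gori by a four-protein B. subtilis holoenzyme is measured at room temperature. Double-stranded product is quantified by PicoGreen fluorescence after an EDTA stop; inhibition is scaled between DMSO and EDTA controls.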

[8] = biological target: Tumor susceptibility gene 101 protein (Homo sapiens) (UniProt Q99816); test: qHTS Validation Assay for Iinhibitors of HIV-1 Budding by Blocking the Interaction of PTAP/TSG101 (AID 485342; calls by dose curve)
Sequence of Tumor susceptibility gene 101 protein (Homo sapiens) (Q99816 whole entry, looked up, the tested form may be a part): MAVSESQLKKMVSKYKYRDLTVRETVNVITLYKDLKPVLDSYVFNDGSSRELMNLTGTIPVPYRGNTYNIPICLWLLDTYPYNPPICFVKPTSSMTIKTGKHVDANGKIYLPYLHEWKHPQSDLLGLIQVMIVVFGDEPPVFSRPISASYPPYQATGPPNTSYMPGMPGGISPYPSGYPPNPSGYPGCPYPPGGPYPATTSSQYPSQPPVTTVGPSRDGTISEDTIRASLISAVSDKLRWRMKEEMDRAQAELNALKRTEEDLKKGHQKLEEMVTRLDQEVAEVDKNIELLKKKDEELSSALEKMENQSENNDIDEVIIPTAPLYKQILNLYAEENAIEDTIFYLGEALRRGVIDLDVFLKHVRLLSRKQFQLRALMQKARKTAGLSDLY
How it was run: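 Fluorescence anisotropy measured PTAP-Tsg101 interaction. Final concentrations were 10 uM protein domain and 50 nM labeled peptide, equilibrated 20 min at room temperature.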

[9] = qHTS Validation Assay to Find Inhibitors of Chronic Active B-Cell Receptor Signaling (AID 485345; active = well fitted curve in the direction sought with a large enough effect in the main read-out, with a control signal flat, not every such curve was filed as active)
How it was run: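 TMD8 ABC-DLBCL cells stably carrying doxycycline-inducible IkappaBalpha–green luciferase fusion plus unfused red luciferase; compounds 46 uM to 3 nM, 4 h at 37C with doxycycline. Corrected green/red luminescence ratio normalized to 10 uM MG-132 and basal cell wells; curves fitted.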

[10] = biological target: Beta-2 adrenergic receptor (Homo sapiens) (UniProt P07550); test: qHTS validation assay of beta-arrestin-biased ligands of beta2-adrenergic receptor (AID 485366)
How it was run: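 Agonism was measured as beta-arrestin recruitment to recombinant beta2-AR, releasing tTA to drive luciferase. Cells were exposed for 18 hr at 37 degrees C to a series up to 46 microM. %Activity from corrected luminescence gave concentration-response curves.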

[11] = biological target: ATP-dependent 6-phosphofructokinase (Trypanosoma brucei brucei) (UniProt O15648); test: qHTS Validation Assay to Find Inhibitors of T. brucei phosphofructokinase (AID 485368)
Sequence of ATP-dependent 6-phosphofructokinase (Trypanosoma brucei brucei) (O15648 whole entry, looked up): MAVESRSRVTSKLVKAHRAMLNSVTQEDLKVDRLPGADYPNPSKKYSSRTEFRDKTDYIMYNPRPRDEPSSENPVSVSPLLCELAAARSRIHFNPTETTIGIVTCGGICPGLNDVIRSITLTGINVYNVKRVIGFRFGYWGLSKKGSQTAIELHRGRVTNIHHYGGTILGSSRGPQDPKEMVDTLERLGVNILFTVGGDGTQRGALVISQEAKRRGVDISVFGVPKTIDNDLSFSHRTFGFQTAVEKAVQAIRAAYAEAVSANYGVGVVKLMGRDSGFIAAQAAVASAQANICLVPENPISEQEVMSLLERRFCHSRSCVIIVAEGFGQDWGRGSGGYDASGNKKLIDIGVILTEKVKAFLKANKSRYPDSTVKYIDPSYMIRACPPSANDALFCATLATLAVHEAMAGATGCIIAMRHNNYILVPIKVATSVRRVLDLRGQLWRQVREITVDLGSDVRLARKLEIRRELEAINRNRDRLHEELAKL
How it was run: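 ADP-Glo luminescence, two-step: residual ATP depleted, then ADP converted to ATP for luciferase. Enzyme 1.25 nM, F6P 0.5 mM, ATP 0.1 mM, pH 8.0 TEA buffer, 45 min RT. Curves fitted and classed by quality and efficacy.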

[12] = Quantitative high throughput screen for delayed death inhibitors of the malarial parasite plastid, 48 hour incubation (AID 488752)
How it was run: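 Cultures: infected erythrocytes at final 2% hematocrit and 0.1% parasitemia in Albumax-supplemented RPMI. Parasites express integrated firefly luciferase. Incubation with compound lasts 48 h before luminescent detection of remaining reporter activity.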

[13] = biological target: Thioredoxin reductase 1, cytoplasmic (Rattus norvegicus) (UniProt O89049); test: qHTS Assay for Inhibitors of Mammalian Selenoprotein Thioredoxin Reductase 1 (TrxR1) (AID 488773); details: Potency: inhibition
Sequence of Thioredoxin reductase 1, cytoplasmic (Rattus norvegicus) (O89049 whole entry, looked up): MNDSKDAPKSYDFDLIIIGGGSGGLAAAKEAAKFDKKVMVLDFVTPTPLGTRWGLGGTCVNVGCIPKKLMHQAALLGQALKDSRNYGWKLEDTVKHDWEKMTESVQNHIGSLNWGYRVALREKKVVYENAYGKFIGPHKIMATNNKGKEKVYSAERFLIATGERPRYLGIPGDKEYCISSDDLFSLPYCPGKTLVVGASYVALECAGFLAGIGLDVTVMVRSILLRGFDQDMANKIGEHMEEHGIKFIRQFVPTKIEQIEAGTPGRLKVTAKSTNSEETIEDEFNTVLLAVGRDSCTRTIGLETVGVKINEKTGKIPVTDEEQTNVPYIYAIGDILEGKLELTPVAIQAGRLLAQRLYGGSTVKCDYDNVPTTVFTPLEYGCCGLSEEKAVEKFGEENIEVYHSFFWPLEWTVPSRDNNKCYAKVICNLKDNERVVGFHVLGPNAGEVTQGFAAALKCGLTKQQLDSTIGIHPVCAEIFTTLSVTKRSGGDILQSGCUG
How it was run: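 Inhibition is scored from the loss of NADPH fluorescence between first and last reads of an 8-min kinetic run. Selenite (400 uM) was the substrate, added after 15 min compound preincubation at room temperature.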

[14] = biological target: M-phase phosphoprotein 8 (Homo sapiens) (UniProt Q99549); test: qHTS Validation Assay for Inhibitors for MPP8 Chromodomain Interactions with Methylated Histone Tails (AID 488949)
Sequence of M-phase phosphoprotein 8 (Homo sapiens) (Q99549 whole entry, looked up): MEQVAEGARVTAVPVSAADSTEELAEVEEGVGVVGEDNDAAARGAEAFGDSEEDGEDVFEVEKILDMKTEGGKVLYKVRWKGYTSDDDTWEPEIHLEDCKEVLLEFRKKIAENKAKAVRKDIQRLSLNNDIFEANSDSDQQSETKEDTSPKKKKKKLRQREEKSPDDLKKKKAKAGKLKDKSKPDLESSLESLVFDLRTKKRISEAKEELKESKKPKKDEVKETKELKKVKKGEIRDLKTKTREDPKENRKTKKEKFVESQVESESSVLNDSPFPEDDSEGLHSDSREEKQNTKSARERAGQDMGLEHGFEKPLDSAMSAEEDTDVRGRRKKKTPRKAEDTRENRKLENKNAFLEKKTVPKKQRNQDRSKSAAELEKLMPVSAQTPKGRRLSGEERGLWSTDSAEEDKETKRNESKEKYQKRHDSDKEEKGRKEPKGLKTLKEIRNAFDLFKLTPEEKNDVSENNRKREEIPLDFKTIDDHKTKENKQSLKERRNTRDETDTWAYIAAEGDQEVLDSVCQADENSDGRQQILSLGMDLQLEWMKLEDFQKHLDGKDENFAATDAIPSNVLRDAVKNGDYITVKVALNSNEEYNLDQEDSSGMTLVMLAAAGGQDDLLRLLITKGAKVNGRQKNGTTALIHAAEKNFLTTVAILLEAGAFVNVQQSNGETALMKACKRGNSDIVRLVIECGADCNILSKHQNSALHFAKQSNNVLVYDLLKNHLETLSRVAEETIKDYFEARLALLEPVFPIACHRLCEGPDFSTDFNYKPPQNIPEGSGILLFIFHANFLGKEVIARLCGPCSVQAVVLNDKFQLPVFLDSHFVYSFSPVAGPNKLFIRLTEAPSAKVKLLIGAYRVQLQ
How it was run: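 Disruption of the preformed MPP8–trimethyl-H3K9 peptide complex (both 50 nM, 30 min, RT) is measured after 30 min compound exposure, using AlphaScreen proximity beads; aurintricarboxylic acid titration serves as plate control.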

[15] = biological target: Ubiquitin carboxyl-terminal hydrolase 2 (Homo sapiens) (UniProt O75604); test: qHTS Validation Assay for Inhibitors of Ubiquitin-specific Protease USP2a Using CHOP2 as the Reporter (AID 463106)
Sequence of Ubiquitin carboxyl-terminal hydrolase 2 (Homo sapiens) (O75604 whole entry, looked up): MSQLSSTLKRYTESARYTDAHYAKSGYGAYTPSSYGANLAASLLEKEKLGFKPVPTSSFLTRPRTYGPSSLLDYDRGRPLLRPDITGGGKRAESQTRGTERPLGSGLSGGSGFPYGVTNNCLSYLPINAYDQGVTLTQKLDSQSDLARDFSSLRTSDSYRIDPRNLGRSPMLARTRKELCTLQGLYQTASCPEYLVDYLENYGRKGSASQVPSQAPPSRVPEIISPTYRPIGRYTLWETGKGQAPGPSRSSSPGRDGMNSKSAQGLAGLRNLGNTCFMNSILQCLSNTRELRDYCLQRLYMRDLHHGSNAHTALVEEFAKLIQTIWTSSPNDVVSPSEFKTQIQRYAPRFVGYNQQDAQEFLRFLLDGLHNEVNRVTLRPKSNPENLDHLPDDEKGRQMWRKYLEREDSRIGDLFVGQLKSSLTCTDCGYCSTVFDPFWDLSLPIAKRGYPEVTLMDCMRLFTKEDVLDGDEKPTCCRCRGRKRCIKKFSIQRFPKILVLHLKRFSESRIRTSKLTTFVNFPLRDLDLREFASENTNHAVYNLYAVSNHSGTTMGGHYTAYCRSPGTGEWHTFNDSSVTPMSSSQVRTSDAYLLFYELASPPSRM
How it was run: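 Fluorescence read-out at Ex 485nm/Em 531nm after 60min RT, following addition of 25nM Ub-CHOP2 plus 25nM reporter substrate to USP2 core (10nM) pretreated 30min with compound. Data normalized to NEM full inhibition; concentration-response curves fitted.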

[16] = biological target: Thioredoxin reductase 1, cytoplasmic (Rattus norvegicus) (UniProt O89049); test: qHTS Assay for Substrates of Mammalian Selenoprotein Thioredoxin Reductase 1 (TrxR1) (AID 488772)
How it was run: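 In this dual-purpose format, potential substrates are identified from the first fluorescence read after selenite addition, not from the 8-minute delta. Rat enzyme is preincubated with NADPH and then with compound at ~22 deg C.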

[17] = Quantitative high throughput screen for delayed death inhibitors of the malarial parasite plastid, 96 hour incubation (AID 488745)
How it was run: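 Two-generation (96 h) exposure of luciferase-reporter P. falciparum in erythrocytes, 2% hematocrit, 0.1% parasitemia final, 37 C, 5% CO2, RPMI 1640 with 0.5% Albumax. Growth inhibition scored by reduced luminescence.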

[18] = biological target: Flap endonuclease 1 (Homo sapiens) (UniProt P39748); test: qHTS Validation Assay for the Inhibitors of Human Flap endonuclease 1 (FEN1) (AID 488816)
Sequence of Flap endonuclease 1 (Homo sapiens) (P39748 whole entry, looked up): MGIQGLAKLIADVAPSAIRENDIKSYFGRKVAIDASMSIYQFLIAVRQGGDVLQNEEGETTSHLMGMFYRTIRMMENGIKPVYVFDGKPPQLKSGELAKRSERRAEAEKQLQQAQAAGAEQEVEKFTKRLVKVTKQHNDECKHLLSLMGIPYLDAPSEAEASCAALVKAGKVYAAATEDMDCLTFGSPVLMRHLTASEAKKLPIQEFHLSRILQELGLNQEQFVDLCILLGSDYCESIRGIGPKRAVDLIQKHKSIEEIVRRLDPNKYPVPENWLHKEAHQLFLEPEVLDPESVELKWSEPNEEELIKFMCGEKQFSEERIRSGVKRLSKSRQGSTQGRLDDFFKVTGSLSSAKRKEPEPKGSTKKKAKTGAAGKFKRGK
How it was run: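 Enzyme reagent 10 nM; cpds pinned; 15 min RT preinc.; substrate 50 nM final; reads t=0 and 15 min; no-enzyme buffer wells as neg. control; normalized data, 4-parameter Hill fit.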

[19] = biological target: Endonuclease 4 (Escherichia coli (strain K12)) (UniProt P0A6C1); test: Counterscreen for APE1 Inhibitors: qHTS Assay for Inhibitors of Endonuclease IV (AID 2565)
How it was run: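 Read-out: fluorescence rise (ex 525/em 598 nm) from incision of a TAMRA/BHQ-2 double-stranded THF abasic-site substrate (50 nM), measured kinetically; third-minus-first read difference gave reaction progress. Enzyme 2 nM.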

[20] = biological target: DNA repair nuclease/redox regulator APEX1 (Homo sapiens) (UniProt P27695); test: Confirmation qHTS Assay for Inhibitors of the Human Apurinic/apyrimidinic Endonuclease 1 (APE1) (AID 2572)
Sequence of DNA repair nuclease/redox regulator APEX1 (Homo sapiens) (P27695 whole entry, looked up): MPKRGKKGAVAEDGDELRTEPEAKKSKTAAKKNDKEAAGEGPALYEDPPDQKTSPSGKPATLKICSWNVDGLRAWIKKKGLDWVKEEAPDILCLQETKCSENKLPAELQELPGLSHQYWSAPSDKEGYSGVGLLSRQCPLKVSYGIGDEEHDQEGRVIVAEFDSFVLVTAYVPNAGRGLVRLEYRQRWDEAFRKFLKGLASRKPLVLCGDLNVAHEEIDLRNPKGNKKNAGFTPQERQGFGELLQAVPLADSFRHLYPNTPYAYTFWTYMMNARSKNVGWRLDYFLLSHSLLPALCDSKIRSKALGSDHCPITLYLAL
How it was run: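 APE1 preincubated 15 min RT with compound; 50 nM TAMRA/BHQ-2 THF-abasic duplex added; kinetic fluorescence, 3 reads at 60 s intervals, Ex 525/Em 598; progress = read 3 minus read 1.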

Measured: Potency

NCCc1ccc(S(=O)(=O)F)cc1
inactive: [1] | [2] | [3] | [4] | [5] | [6] | [7] | [8] | [9] | [10] | [11] | [12] | [13] | [14]

C[C@@H]1O[C@H](C[N+](C)(C)C)CS1
inactive: [1] | [2] | [3] | [4] | [5] | [15] | [7] | [8] | [9] | [10] | [11] | [12] | [16] | [13] | [14]

C[N+](C)(C)CCOC(=O)CBr
inactive: [1] | [2] | [3] | [4] | [5] | [6] | [15] | [7] | [8] | [9] | [10] | [11] | [17] | [12] | [13] | [14]

Cc1o[nH]c(=O)c1CC(N)C(=O)O (configuration not stated)
inactive: [1] | [2] | [3] | [4] | [5] | [6] | [7] | [8] | [9] | [10] | [11] | [17] | [12] | [16] | [13] | [18]

NC(CCCCCP(=O)(O)O)C(=O)O (configuration not stated)
inactive: [1] | [2] | [3] | [4] | [5] | [6] | [15] | [7] | [8] | [9] | [10] | [11] | [17] | [12] | [16] | [13] | [18] | [14]

CC(N)Cc1c[nH]c2ccc(O)cc12 (configuration not stated)
inactive: [1] | [2] | [3] | [4] | [5] | [15] | [7] | [8] | [9] | [10] | [11] | [12] | [16] | [18] | [14]

CC(=O)NBr
inactive: [19] | [20] | [1] | [3] | [4] | [5] | [7] | [8] | [9] | [10] | [11] | [17] | [12] | [16] | [13] | [14]

C=CCN1CCC23c4c5ccc(O)c4O[C@H]2C(=O)CC[C@@]3(O)C1C5 (some centres not stated)
inactive: [1] | [2] | [3] | [4] | [5] | [6] | [15] | [7] | [8] | [9] | [10] | [11] | [12] | [16] | [18] | [14]

NCCc1c[nH]c2ccc(C(N)=O)cc12
inactive: [1] | [2] | [3] | [4] | [5] | [15] | [7] | [8] | [9] | [10] | [11] | [12] | [13] | [18] | [14]

CCCN(CCC)CCc1ccc(O)c(O)c1
inactive: [1] | [2] | [3] | [4] | [5] | [6] | [15] | [7] | [8] | [9] | [10] | [12] | [16] | [13]

CN1CCC(c2c[nH]c3ccc(O)cc23)CC1
inactive: [1] | [2] | [3] | [4] | [5] | [6] | [7] | [8] | [9] | [10] | [11] | [12] | [16] | [13] | [18] | [14]

CCCN(CCC)[C@@H]1CCc2cccc(O)c2C1
inactive: [1] | [2] | [3] | [4] | [5] | [6] | [7] | [8] | [9] | [10] | [11] | [16] | [18] | [14]

COc1ccc2[nH]c3c(c2c1)CCNC3
inactive: [1] | [2] | [3] | [4] | [5] | [15] | [7] | [8] | [9] | [10] | [11] | [17] | [12] | [16] | [13] | [18]

CC(C)(C)c1o[nH]c(=O)c1CC(N)C(=O)O (configuration not stated)
inactive: [1] | [2] | [3] | [4] | [5] | [6] | [15] | [7] | [8] | [9] | [10] | [11] | [17] | [12] | [13] | [14]

c1ccc2cc(CC3=NCCN3)ccc2c1
inactive: [1] | [2] | [3] | [4] | [5] | [6] | [15] | [7] | [8] | [9] | [10] | [11] | [12] | [18] | [14]

NC(=O)c1ccc(OCC(O)CN2CC=C(c3ccc(F)cc3)CC2)cc1 (configuration not stated)
inactive: [1] | [2] | [3] | [4] | [5] | [6] | [15] | [7] | [9] | [10] | [11] | [17] | [12] | [18] | [14]
